From PubChem BioAssay AID1835 (Johns Hopkins Ion Channel Center, 2009) come the findings set out here.

The whole screen tested about 2,400 compounds, of which about 750 (31%) were called active.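 The calls were made as follows: active = median signal gain over dofetilide-blocked control wells reaching their mean plus 3 SD, so readout 1 at least 0; inactive = the rest.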 This is one part of the list.

Chain of Voltage-gated inwardly rectifying potassium channel KCNH2 (Homo sapiens) (Q12809 whole entry, looked up): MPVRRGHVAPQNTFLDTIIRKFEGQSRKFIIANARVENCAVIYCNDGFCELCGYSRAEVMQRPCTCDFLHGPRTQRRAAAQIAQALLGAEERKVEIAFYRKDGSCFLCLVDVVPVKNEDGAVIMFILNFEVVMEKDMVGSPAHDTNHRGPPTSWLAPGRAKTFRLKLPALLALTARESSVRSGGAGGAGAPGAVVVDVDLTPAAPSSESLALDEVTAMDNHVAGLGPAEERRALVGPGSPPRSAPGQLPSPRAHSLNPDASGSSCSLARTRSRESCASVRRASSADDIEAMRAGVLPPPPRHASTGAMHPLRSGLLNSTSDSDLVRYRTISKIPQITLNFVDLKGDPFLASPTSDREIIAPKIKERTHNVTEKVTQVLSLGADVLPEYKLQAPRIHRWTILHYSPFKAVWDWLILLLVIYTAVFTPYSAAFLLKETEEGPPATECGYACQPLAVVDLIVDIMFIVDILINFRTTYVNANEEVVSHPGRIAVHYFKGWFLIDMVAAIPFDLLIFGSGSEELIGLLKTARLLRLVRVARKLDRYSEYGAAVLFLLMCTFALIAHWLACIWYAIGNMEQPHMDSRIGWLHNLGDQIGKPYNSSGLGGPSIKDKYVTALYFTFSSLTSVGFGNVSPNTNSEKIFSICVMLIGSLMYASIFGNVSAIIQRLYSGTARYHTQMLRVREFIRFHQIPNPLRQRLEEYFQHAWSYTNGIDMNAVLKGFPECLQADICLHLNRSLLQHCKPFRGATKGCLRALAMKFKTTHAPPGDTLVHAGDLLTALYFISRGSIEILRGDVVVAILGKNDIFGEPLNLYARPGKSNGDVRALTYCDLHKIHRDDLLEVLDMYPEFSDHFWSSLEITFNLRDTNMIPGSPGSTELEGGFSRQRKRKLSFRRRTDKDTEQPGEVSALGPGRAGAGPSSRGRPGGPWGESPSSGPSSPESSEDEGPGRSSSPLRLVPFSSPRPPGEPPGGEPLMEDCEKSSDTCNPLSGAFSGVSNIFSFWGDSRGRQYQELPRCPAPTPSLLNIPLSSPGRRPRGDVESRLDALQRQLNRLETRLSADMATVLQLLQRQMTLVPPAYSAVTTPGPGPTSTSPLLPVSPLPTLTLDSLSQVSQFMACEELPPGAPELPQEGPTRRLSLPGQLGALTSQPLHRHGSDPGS

This assay addresses Voltage-gated inwardly rectifying potassium channel KCNH2 (Homo sapiens) (UniProt Q12809). Nature of the assay: modulators restoring hERG flux under dofetilide – cell-based, thallium flux, duplicate retest, dofetilide IC70, confirmation (AID 1835). As to conditions: hERG cell line, FluxOR thallium flux, dofetilide-blocked; at 10 µM; stronger effect = higher value. A general note: Block of hERG is tested as a sign of cardiac risk.
`CCC(C)N(C(=O)CSc1nnc(NC(C)C)s1)C1CCS(=O)(=O)C1` (stereo not drawn): the activity increase over dofetilide control, less the hit threshold was -11% (inactive). On to `CCCN(CCC)C(=S)NC(=O)c1ccc(-c2ccccc2)cc1`, for which the activity increase over dofetilide control, less the hit threshold is 97% (active). With `O=C(O)Cc1sc(-c2ccc(Cl)cc2)nc1-c1ccccc1`, the activity increase over dofetilide control, less the hit threshold was -10% (inactive). On to `C/C(=N\NC(=O)c1ccc(NS(=O)(=O)c2cccs2)cc1)c1ccc2c(c1)OCO2`, for which the activity increase over dofetilide control, less the hit threshold is -17% (inactive).

In the case of `COc1ccc(/C(C)=N/Nc2ccc(C(=O)O)cc2)c(OC)c1`, the activity increase over dofetilide control, less the hit threshold was -12% (inactive).

As for `Cc1ccc(N2CCN(C(=O)N3CCCC3)CC2)cc1C`, the activity increase over dofetilide control, less the hit threshold is 5% (active). Regarding `O=C(CN1C(=O)S/C(=C\c2cccs2)C1=O)Nc1ccc(O)c(C(=O)O)c1`, the activity increase over dofetilide control, less the hit threshold is -3% (inactive). Next, `O=C(CCSc1ccc(Br)cc1)c1ccc(O)cc1`: 2% (active); `Cn1nnnc1Sc1ncnc2scc(-c3ccc(F)cc3)c12`: -12% (inactive); `CC(=O)Nc1ccc(NC(=O)CSc2ncc(C(=O)Nc3ccc(Cl)cc3)c(=O)n2C)cc1`: -4% (inactive). With `O=C(NC(=S)N1CCc2ccccc21)c1ccccc1Br`, the activity increase over dofetilide control, less the hit threshold is 92% (active). In the case of `O=C(c1ccc(CS(=O)c2cccc(Cl)c2)o1)N1CCCCCC1` (stereo not drawn), the activity increase over dofetilide control, less the hit threshold is -7% (inactive). As to `CCOC(=O)Cc1csc(NC(=S)NC(=O)C(C)(C)C)n1`, the activity increase over dofetilide control, less the hit threshold is 2% (active). In the case of `CCOC(=O)C(=CNc1cc(C)nn1C(C)(C)C)C(=O)OCC`, the activity increase over dofetilide control, less the hit threshold was 2% (active). In the case of `O=c1c2ccccc2[nH]c(=S)n1CCC1=CCCCC1`, the activity increase over dofetilide control, less the hit threshold is 11% (active). Take `COc1cccc(NC(=O)c2cncs2)c1`: the activity increase over dofetilide control, less the hit threshold was -13% (inactive).

As to `CCN(CC)C(=O)CN1C(=O)C2CC=C(Cl)CC2C1=O` (stereo not drawn), the activity increase over dofetilide control, less the hit threshold was -15% (inactive). Turning to `O=C(Cn1c(=O)oc2ccccc21)Nc1ccc(F)c(F)c1`, the activity increase over dofetilide control, less the hit threshold is -29% (inactive).

For `COc1ccc(C(=O)NC(=S)N(C)C2CCCCC2)cc1Br`, the activity increase over dofetilide control, less the hit threshold was -5% (inactive). On to `CCOc1ccc2nc(N3C(=O)/C(=C/c4ccccc4)NC3=S)sc2c1`, for which the activity increase over dofetilide control, less the hit threshold is 71% (active). The figure for `Cc1ccc(N/C=C/C(=O)c2cccs2)cc1` is -15% (inactive); for `CSc1ccccc1NC(=S)NCc1ccc(Cl)cc1` it is -15% (inactive). On to `CCOC(=O)C(=CNc1cc(C)ccc1[N+](=O)[O-])C(=O)OCC`, for which the activity increase over dofetilide control, less the hit threshold was -17% (inactive).

For the compound `Cc1cc(C)cc(NC(=O)N2CCCC2C(=O)Nc2ccc(-n3cnnn3)c(C)c2)c1` (stereo not drawn), the activity increase over dofetilide control, less the hit threshold was -28% (inactive).

For `Cc1nnc2ccc(-c3cccc(NC(=O)c4ccc(Cl)nc4)c3)nn12`, the activity increase over dofetilide control, less the hit threshold is -12% (inactive).

Regarding `COc1ccc(NC(=O)CCN2C(=O)C3C4C=CC(C4)C3C2=O)cc1` (stereo not drawn), the activity increase over dofetilide control, less the hit threshold is -14% (inactive). As to `COc1nccnc1NS(=O)(=O)c1ccc(NC(=S)NC(=O)c2ccccc2F)cc1`, the activity increase over dofetilide control, less the hit threshold was -17% (inactive).

On to `N/C(=N\OCc1ccccc1)c1nonc1N`, for which the activity increase over dofetilide control, less the hit threshold is -16% (inactive).
